An excerpt weighted towards active compounds, which were near 6.2% of everything screened.
HCMV inh: blocks human cytomegalovirus replication; activity change, negative = inhibition, % at 57.5 µM; HFF cells, HCMV-luciferase reporter, 72 h; stronger effect = lower value; actives 4.5% (n = 410,000); in the data active = activity change below about -60%; inconclusive = no clear call, values can overlap the other calls; inactive = above about -39%
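Two compound doses tested in HFFs infected with HCMV-luciferase, MOI 1 PFU/cell, 72 h at 37C. Lysate luminescence read with OneGlo; data normalized against buffer-only and 10uM Salinomycin inhibitor controls.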
MARV entry inh: blocks Marburg virus binding to or entry into cells; actives 1.8% (n = 300,000); Potency, µM (doses to about 37.8 µM), without a hit: top-dose activity change, negative = inhibition, most hits filed as inhibitors; AID 540276; Marburg virus pseudotyped entry inhibition, cell reporter; calls by dose curve; tested in HEK293 cells; note: potency is the fitted concentration of half-maximal effect
FMDV antiviral: blocks foot and mouth disease virus. FMDV antiviral cell-based qHTS. Potency, µM (series often up to 57.9 µM), inactives show top-dose activity change, negative = inhibition, most hits filed as inhibitors. actives 1.2% (n = 410,000). AID 1159524; calls by dose curve; tested in HEK293T cells; note: read-out not given here; potency is the fitted concentration of half-maximal effect; nearly all actives have a fitted effect of over 45% in size
Lassa entry inh: Lassa virus entry inhibition | Lassa virus pseudotype entry inhibition, cell reporter | Potency, µM (highest dose often 37.9 µM), inactives show at the highest dose activity change, negative = inhibition, usual class: inhibitors | actives 1.2% (n = 300,000); calls by dose curve; tested in HEK293 cells; note: potency is the fitted concentration of half-maximal effect; nearly all actives have a fitted effect of over 50% in size
* marks the source's active call; other numbers are inactive results; u = inconclusive; x = no result given; ! = repeats disagree; [ ] = dose if it differs, or a comment. % is set by controls: 0 for no effect and ±100 for the full control effect.

SMILES	HCMV inh	MARV entry inh	FMDV antiviral	Lassa entry inh
O=C(CS(=O)(=O)c1ccc(Cl)cc1)Nc1nc2ccc(Br)cc2s1	u	x	-14.5%	17.6%[46.1 µM]
Cn1c(Oc2ccc(Cl)cc2)nc2c1c(=O)n(Cc1ccc(F)cc1)c(=O)n2C	-8.7	1.1%[46.1 µM]	15.8µM*	1.0%[46.1 µM]
Cc1c(Cl)cccc1-c1ccc(CNc2ccc3[nH]c(=O)[nH]c3c2)o1	-23.4	-3.4%[46.1 µM]	-28.3%	8.5%[46.1 µM]
CCN(CC(=O)Nc1ccccc1C(F)(F)F)C(=O)c1ccccc1Cc1ccccc1	0.7	u	-5.6%	11.2µM*
COc1ccc(/C=C(/C#N)C(=O)Nc2cccc(C)c2C)cc1C(=O)O	-36.0	-10.7%	-8.4%	11.3%
CN(C)CC[C@H](c1ccc(Br)cc1)c1ccccn1	x	8.91µM*!	x	x
CCCC(=O)NC(c1cccs1)c1cc([N+](=O)[O-])c2cccnc2c1O (stereo unspecified)	-99.3*	u	-0.1%	u
CC(NC(=O)C1CC1)c1nnc2n1CCN(Cc1cccc(F)c1F)CC2 (stereo unspecified)	x	x	-1.3%	x
COc1ccccc1N1CCN(c2nc(CNC(=O)C3CCOC(C)(C)C3)nc3ccccc23)CC1 (stereo unspecified)	x	x	-23.7%	x
CCN(CC)CCCNc1nc2ccccc2c2[nH]c3ccc(OC)cc3c12	-93.4*	u	-5.9%	u
C[C@@H]1CC2=CCCC2[C@]2(O1)C(=O)N(Cc1ccc(F)cc1)c1cccc(Br)c12 (stereo partly specified)	x	8.0%[14.2 µM]	x	x
CCc1noc(C)c1C(=O)Nc1ccc(Cl)c(S(=O)(=O)N2CCCCC2)c1	-34.9	u	22.4µM*	-17.2%
Cc1ccsc1-c1nc(CSCC(=O)N2CCN(c3ccccc3)CC2)c(C)o1	6.3	0.5%	u	x
Cc1ccc(C(=O)CSc2cc(C)nc(SCC(=O)c3ccccc3)n2)cc1	-15.4	u	u	u
Cc1onc(-c2ccc(Cl)cc2)c1-c1ccnn1S(=O)(=O)c1cccc(C(F)(F)F)c1	-36.0	10µM*	-17.4%	-26.8%
CN(C)/N=C/c1ccc(P(c2ccc(/C=N/N(C)C)o2)c2ccc(/C=N/N(C)C)o2)o1	-61.9*	u	16.6%	u
O=C(NCc1c(-n2cccc2)sc2c1CCCC2)Nc1cccc(C(F)(F)F)c1	-73.0*	19.1%[46.1 µM]	u	22.9%[46.1 µM]
O=C(Cc1ccc(F)cc1)NCc1nc2cccnc2n1Cc1ccc(F)cc1	-22.7	x	-16.0%	-2.0%[46.1 µM]
O=C(O[C@H]1CC[C@@]23CCCN2C(=O)CCC[C@H]3C1)c1ccc(Br)cc1	-23.0	x	x	x
CC(Oc1ccccc1)C(=O)Nc1ccccc1C(=O)OCc1cc(=O)n2nc(C3CC3)sc2n1 (stereo unspecified)	37.1	x	u	u
COc1ccc(N(CC(=O)Nc2ccc(OC)cc2OC)S(=O)(=O)c2ccccc2)cc1	-64.6*	u	-3.0%	u
Cn1c2ccccc2c(=O)c2c(=O)n(C3CCCCC3)c(-c3ccco3)nc21	-63.4*	u	-28.1%	4.0%
CNc1ncnc2c1ncn2[C@H]1CN(Cc2cccc3ccccc23)C[C@@H](CO)O1	37.8	x	0.0%	x
O=C(CSc1nc(-c2ccc(F)cc2)[nH]c1-c1ccc(F)cc1)Nc1ccc2c(c1)OCCO2	-74.8*	u	u	u
Cc1[nH]nc(C(F)(F)F)c1N=NN1CCOCC1	-11.2	u	20µM*	u
SMILES	HCMV inh	MARV entry inh	FMDV antiviral	Lassa entry inh
CC(C)CC#Cc1ccc2c(c1)O[C@H](CN(C)C(=O)Nc1ccccc1)[C@@H](C)CN([C@H](C)CO)S2(=O)=O	3.9	x	97.4%	x
CCOc1ccc(C(=O)Nc2ccc3nc(SCC(=O)N(C)c4ccccc4)sc3c2)cc1	u	u	u	-38.0%[46.1 µM]
COc1ccc(-c2nc3cnc(Nc4ccccn4)cc3n2C)cc1OC	-9.6	x	x	x
CCOC(=O)N1CCN(C(=O)C2CCCN(S(=O)(=O)c3ccc(OCC)cc3)C2)CC1 (stereo unspecified)	u	u	0.0%	u
O=C(CCc1nc2ccccc2s1)N1CCOc2ccc(CN3CCc4sccc4C3)cc2C1	x	x	2.2%	x
Cc1ccc(Cn2c(CO)cnc2SCC(=O)NCc2ccccc2Cl)cc1	9.6	x	-19.7%	11.1%[46.1 µM]
CCc1nnc2n1N(C(C)=O)C(c1ccc(C(C)(C)C)cc1)=C(C(C)=O)S2	-97.7*	x	u	11.2µM*
O=C(COC(=O)/C=C/c1ccc(F)cc1)Nc1cc(C(F)(F)F)ccc1N1CCOCC1	12.1	-13.4%[46.1 µM]	-12.5%	10.7%[46.1 µM]
Cc1ccc(NC(=O)Cn2cc(C(=O)c3ccccc3)c3ccccc32)cc1	-91.2*	u	u	u
CN1CCC[C@@H]1CCNC(=O)c1c(-c2ccc3c(c2)OCO3)noc1-c1ccsc1	-75.3*	x	12.6%	x
CCc1nnc(NC(=O)c2nc(SCc3ccccc3F)ncc2Cl)s1	3.7	-4.6%[46.1 µM]	-9.2%	9.8%[46.1 µM]
Cc1ccccc1N(C(=O)c1snc(C(N)=O)c1N)C(C(=O)NC1CCCCC1)c1ccc(O)cc1 (stereo unspecified)	-33.4	u	2.2%	11.2µM*
CCC12CN3CC(CC)(CN(C1)C3c1cc(Br)ccc1OC)C2=O (stereo unspecified)	-0.5	-2.9%[46.1 µM]	-14.4%	14.8%[46.1 µM]
CN1CCN(CCCNC(=O)c2ccc(/C=C3\Sc4ccccc4N(Cc4ccc(F)cc4)C3=O)cc2)CC1	-67.4*	x	18.8%	x
CC(Oc1ccc(F)cc1)C(=O)Nc1nc(-c2ccccn2)cs1 (stereo unspecified)	-90.3*	u	u	u
CCOc1ccc(CN2C(=O)c3ccccc3Sc3ccc(C(=O)NC4CCC(C)CC4)cc32)cc1 (stereo unspecified)	23.0	u	0.0%	-18.8%[46.1 µM]
O=C(NCCN1CCC(n2c(=O)[nH]c3ccccc32)CC1)c1ccc(C(F)(F)F)cc1C(F)(F)F	u	x	20µM*	x
O=C(COc1ccccc1[N+](=O)[O-])Nc1ccc(NC(=O)c2cc3ccccc3o2)cc1	u	u	-18.2%	u
Cc1nn(CC(=O)N2c3ccccc3NC(=O)C2(C)C)c(C)c1[N+](=O)[O-]	-81.8*	x	-29.1%	x
NC(=O)Nc1ccc(Nc2ccccc2)cc1	18.0	1.4%	32.3%	x
Cc1ccc(C)c(Nc2nnc(-c3ccc(C)c(S(=O)(=O)NCC4CCCO4)c3)c3ccccc23)c1 (stereo unspecified)	-103.8*	u	1.5%	-15.5%[46.1 µM]
CC(=O)c1ccc(S(=O)(=O)N2CCN(CCOc3ccc(Br)cc3)CC2)cc1	u	x	17.8µM*	x
O=C(NCCCn1ccnc1)c1nn2c(C(F)(F)F)cc(-c3ccc(Br)cc3)nc2c1Cl	2.5	u	35.5µM*	-6.6%
CCC(C)(C)C1CCc2c(sc(N)c2C(N)=O)C1 (stereo unspecified)	-76.0*	u	u	u
Cc1ccc(NC(=O)CSc2nc3ccc(NC(=O)c4ccco4)cc3s2)cc1	-62.4*	1.7%[46.1 µM]	-20.9%	3.5%[46.1 µM]
C/C(=N\NC(=O)c1nnn(-c2nonc2N)c1CN(C)c1ccccc1)c1ccccc1O	-100.1*	8.91µM*	21.3%	u
COc1ccc(N2CCN(C(=O)CCc3c[nH]c4ccccc34)CC2)cc1	-8.5	-4.8%[46.1 µM]	10.8%	u
CCCCNc1cccc2c1S(=O)(=O)N[C@H](Cc1ccccc1)CO2	-9.9	x	x	-4.4%[46.1 µM]
